According to PubChem BioAssay AID868 (SRMLSC, 2007):
Screen size: about 190,000 compounds; about 3,500 (1.8%) were called active.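 Rule for the calls: active = inhibition above a set limit, 3 SD over mean compound inhibition (cut at about 8.4% in these data); inactive = the rest.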 Many of the other results were omitted from the sample, so actives are more common in it than they were.

Experiment: inhibitors of the yeast RAM network, primary screen, dse1pr::URA3 reporter, 5-FOA selection (AID 868);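 note: 0% = DMSO-only wells with no growth and 100% = 10 µM 1-NA-PP1 full growth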
Details: S. cerevisiae dse1pr::URA3 reporter, 5-FOA growth OD615, 2 d; at 50 µM; stronger effect = higher value; analog-sensitive cbk1-as2 kinase mutant strain

inhibition, inactive:
O=C1/C(=C/c2cccs2)CCc2ccccc21 -0.39%, COc1ccc2c(c1)CCc1c(C(=O)N3CCCC3)noc1-2 2.15%, COc1ccccc1Cc1nc(-c2ccc(C)cc2)no1 0%, COc1cccc(NC(=O)c2ccc3c(SCC(=O)O)c4c(nc3c2)CCCC4)c1 6.04%, Cc1cc([N+](=O)[O-])ccc1NC(=O)c1ccc(NC(=O)C(C)C)cc1 0%, COC(=O)N/N=C/c1ccc(-c2ccc(Cl)c(Cl)c2)o1 1.74%, Cc1noc(C)c1COc1ccc2ccc(=O)oc2c1 0.12%, O=C(COC(=O)c1ccccc1C(=O)N1CCN(c2ccccc2)CC1)NCc1ccccc1 1.15%, CCOCCCNC(=O)C(NC(=O)c1ccccc1O)c1ccccc1 (configuration not stated) 0%, CNS(=O)(=O)c1ccc(NC(=O)C2CC(=O)N(c3ccc(Cl)cc3)C2)cc1 (configuration not stated) 4.28%, Cc1cccc(C(=O)Nc2ccc3c(c2)C(=O)N(CC(C)C)C3=O)c1 3.29%, Cc1nn(-c2ccccc2)c(Cl)c1C(=O)Nc1ccccc1 6.51%, CC(C)(C)C(=O)N(Cc1ccccc1)c1ccccn1 -0.12%, CCNC(=O)NC(=O)C(C)OC(=O)C1CCN(S(=O)(=O)c2ccccc2F)CC1 (configuration not stated) -0.96%, COCCNC(=S)N1CCC(NC(=O)C23CC4CC(CC(C4)C2)C3)CC1 -0.25%, CCOc1ccc(C(=O)Nc2cc(OC)ccc2OC)cc1 0.11%, COc1cc(NC(=O)N2CCOCC2)cc(OC)c1 0.39%, CCOC(=O)CNc1nc(Cl)nc(Nc2ccccc2)n1 5.04%, CC1CCN(C(=S)c2cccc(O)c2)CC1 0.5%, CCN(CC)CCNC(=O)c1sc2ncn(CC(=O)Nc3ccc(C)c(Cl)c3)c(=O)c2c1C 0.37%, COc1cc(/C=N/NC(=S)Nc2cccnc2)cc(OC)c1O 0.73%, Cc1ccc(C2CC(c3cccc(NS(C)(=O)=O)c3)=NN2S(C)(=O)=O)cc1 (configuration not stated) 0.38%, Cc1cc2ccccc2n1CCC(=O)O -0.54%, C/C=C(\C)C(=O)NCCN1C2=NC[C@H](Cc3ccc(O)cc3)N2C[C@@H]1Cc1ccc(OC)cc1 -1.63%, O=C(NC(=S)Nc1ccc(S(=O)(=O)Nc2ncccn2)cc1)c1cccc(Br)c1 6.97%, C=C(C)CNC(=S)N/N=C/c1ccccc1OCC(=O)O 0%, O=C(COC(=O)/C=C/c1cn(-c2ccccc2)nc1-c1cccnc1)Nc1ccc(Cl)cc1Cl 2.97%, O=C(CN1CCOCC1)Nc1c(Cl)cc(Cl)cc1Cl -0.37%, Cc1nn(C)c(C(=O)NNC(=S)NC2CCCCC2)c1Cl 0.28%, O=C(COC(=O)c1cc2c(s1)CCCC2)NCc1ccccc1Cl 4.18%, Cn1c(=O)c2c(ncn2CCc2ccccc2)n(C)c1=O 0.37%, O=C(Nc1ccccc1C(=O)N1CCCCCC1)c1ccccc1Cl -0.13%, NS(=O)(=O)c1ccc(CCNC(=O)c2ccc([N+](=O)[O-])cc2[N+](=O)[O-])cc1 0%, CC(C)(C)NC(=O)COC(=O)c1cc(Br)ccc1Cl -0.13%, Cn1c(=NC(=O)c2ccc3c(c2)OCCO3)sc2cc(S(C)(=O)=O)ccc21 3.99%, O=C(O)CSc1nccc2ccccc12 0.52%, Cc1cc(C)n(-c2ccc3nncn3n2)n1 1.87%, Cc1ccc(SCC(=O)Nc2ccc3c(c2)OCCO3)cc1 0.6%, COc1ccc(CCN=C2SCC(=O)N2Cc2ccccc2)cc1OC 0.24%, C=CCOCCN(C)C1=NS(=O)(=O)c2ccccc21 2.38%, O=C(NCCCN1CCOCC1)c1ccccc1NS(=O)(=O)c1ccc(Br)cc1 1.86%, COC(=O)c1nc(NC(=O)c2ccc(C(C)(C)C)cc2)n[nH]1 -0.27%, CCN1CCc2c(C#N)c(NCc3ccccc3)nc(NCCO)c2C1 1.86%, COC(=O)Cc1ccc(N(Cc2ccccc2F)S(=O)(=O)c2ccc(Br)cc2)cc1 6.05%, COc1ccc(C2CC(c3cccs3)=NN2C(=O)CSc2nncs2)cc1OC (configuration not stated) -0.13%, CSc1nc2ccc(NC(=O)c3c(F)cccc3F)cc2s1 4.89%, O=C(O)c1cnn2c(C(F)(F)F)cc(-c3ccccc3)nc12 0.53%, O=C(O)CCC(=O)N(Cc1ccco1)c1nc(-c2ccccc2)cs1 3.13%, Cc1ccc(SCC(=O)c2sc(-c3ccccc3)nc2C)cc1 2.13%, CC(C)OCCCNC(=O)c1ccc(C2SCC(=O)N2Cc2ccco2)cc1 (configuration not stated) 1.08%, COc1ccc(CCNC(=O)C(=O)NCc2ccccc2C)cc1OC 0.77%, Cn1nc(C(F)(F)F)c(C(=O)Nc2cccc(C(F)(F)F)c2)c1SCc1ccc(Cl)cc1 7%, CCOc1cc(/C=C2/C(=N)N3OC(C)=CC3=NC2=O)ccc1OC 4.09%, COc1cc(NC(=O)COC(=O)CSc2ccc3ccccc3c2)c(C)cc1[N+](=O)[O-] 2.2%, CCNC(=O)CC1C(=O)N(c2ccc(F)cc2)C(=O)N1Cc1cccs1 (configuration not stated) 0.28%, O=C(CSc1ccc([N+](=O)[O-])cn1)Nc1ccc(N2CCOCC2)cc1 2.94%, CC1CCN(S(=O)(=O)c2ccc(S(=O)(=O)NCc3cccnc3)cc2)CC1 0.4%, Cc1nc2c(C(=O)NCc3cccs3)cnn2c(C)c1Cc1ccc(F)cc1 1.27%, CCC1CCCCN1CCCNC(=O)c1cc2c(Cl)nc3ccccc3c2s1 (configuration not stated) 1.99%, COc1cccc(-c2nc3cc(C)ccc3o2)c1 2.42%, Cc1cc(C)n2nc(SCC(N)=O)nc2n1 -0.25%, CSCC(=O)N1CCCC(C(=O)c2cc(F)ccc2F)C1 (configuration not stated) 0.37%, Cc1ccc(-n2nc(C)c(/C=N/NC(=O)c3cccs3)c2Cl)cc1 5.29%, O=C(/C=C/c1ccc(Cl)c([N+](=O)[O-])c1)c1cccnc1 1.34%, CCC(C)(C)NC(=O)CN(C(=O)CCC(=O)Nc1cc(C)ccn1)c1ccc2c(c1)OCCO2 1.5%, O=C(c1ccc(Cl)cc1)c1cnc(Nc2ccccc2)s1 3.49%, Cc1ccc(S(=O)(=O)Nc2nc(C)cc(-n3nc(C)cc3C)n2)cc1 2.7%, COc1ccc(C(CC(=O)O)NC(=O)Cc2ccccc2)cc1 (configuration not stated) 0.54%, CCOc1cc(/C=N/O)cc(Br)c1OC 0.34%, COc1ccc(NC(=O)COC(=O)c2ccc(NS(=O)(=O)/C=C/c3ccccc3)cc2)cc1 4.45%, O=c1c2ccccc2c(-c2ccccc2)nn1Cc1ccccc1 6.51%, CC1CCCCC1NC(=O)CN1CCC(O)(c2ccc3c(c2)OCO3)CC1 (configuration not stated) 0.68%, COc1ccc(F)c(-c2nc(CN3CCC(c4ccccc4)CC3)c(C)o2)c1 1.5%

inhibition, active:
CCOC(=O)c1c(C)nc2c(c1C)c(=O)oc1ccccc12 18.6%, Cc1cccc(-n2c(SCC(=O)Nc3cccc(S(=O)(=O)NC4=NCCCCC4)c3)nc3ccccc3c2=O)c1C 11.7%, CCN=C1S/C(=C\c2cc(Br)ccc2OCC(=O)OCC)C(=O)N1CC 11.5%, COc1ccc(C2C=C(c3ccc(Br)cc3)Nc3nc(NS(C)(=O)=O)nn32)cc1 (configuration not stated) 13.4%, COC(=O)CCSc1cc([N+](=O)[O-])cc2c1c(C1OCCS1)nn2-c1ccccc1 (configuration not stated) 17.6%, O=C(c1ccc(F)cc1)c1cn(Cc2ccc(F)cc2)c2cc3c(cc2c1=O)OCCO3 9.62%, COc1cc2ccccc2cc1C(=O)Nc1ccc(S(=O)(=O)Nc2cc(C)on2)cc1 9.69%, O=C(OCc1ccc(Br)cc1)c1cccc(-c2nnc(-c3ccccc3)o2)c1 12%, Cc1ccc2[nH]cc(CCCN3C(=O)c4ccccc4C3=O)c2c1 8.46%, CCC/C=C(\CCC)C(NC(=O)Cc1ccccc1)c1ccc(C(=O)OC)cc1 (configuration not stated) 8.71%, COC(=O)c1ccc(C2C(Oc3ccccc3C)C(=O)N2CCc2ccc(OC)c(OC)c2)cc1 (configuration not stated) 12.4%, CCCSc1nc(NCc2ccco2)c2c3c(sc2n1)COC(C)(CC)C3 (configuration not stated) 13.4%, COc1ccc(CN(Cc2ccco2)S(=O)(=O)c2ccc(S(=O)(=O)N3CCCC3)cc2)cc1 9.77%, Cc1ccc(OC(=O)c2ccccc2C(=O)OCC(F)(F)C(F)F)cc1 8.9%, O=C1/C(=C/c2ccc3c(c2)OCO3)CCC/C1=C\c1ccc2c(c1)OCO2 11.6%, COc1cc(/C=C2/C(=O)ON=C2C)ccc1OCc1ccccc1F 11.4%, COc1ccc(O[C@H]2C=C[C@@H](c3ccccc3)O[C@@H]2CO/N=C/C[C@@H]2C=C[C@H](OC(C)=O)[C@@H](COC(C)=O)O2)cc1 13.9%, COc1cccc(NS(=O)(=O)c2ccc3[nH]cc(C(=O)NCCCOC(C)C)c(=O)c3c2)c1 9.49%, Nc1nnc(SCC(=O)Nc2ccc3nc(SCC(=O)Nc4ccccc4)sc3c2)s1 9.31%
